The text below walks through data of PubChem BioAssay (NCI).

This is part of a sample that, as a whole, favours compounds with a hit. Of some 79,000 tested, about 15% had one in any assay. Values without a mark were called inactive. Calls of active or inactive are those of the source. Cut-off read from the data, not from the text of the source: active = growth inhibition above about 70%; inactive = the rest.

The nature of this assay: NCI Yeast Anticancer Drug Screen. Data for the bub3 strain (AID 167). As to conditions: S. cerevisiae bub3 mutant strain, at 50.0 µM, hits give high values. The procedure, abridged: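 Part of a panel of yeast mutants defective in DNA damage repair or cell cycle regulation. Each strain is grown with compound, and inhibition is calculated relative to solvent-treated cultures.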
For the molecule `Cc1cc2c(c(C(=O)NCC(=O)O)c1)Oc1c(cc(C)cc1C(=O)NCC(=O)O)S2`, the growth inhibition was -29.9%. As to `O=C(Nc1ccc(Cl)cc1)Nc1nnc2nc(CC(=O)c3cccc([N+](=O)[O-])c3Cl)c(=O)[nH]n12`, the growth inhibition is 5.6%. Then `CC(C)C(CC(=O)O)C(=O)O` (stereo not drawn), with 3.95%. Consider `COCC(=O)c1ccc(C#N)cc1`, for which the growth inhibition is 4.45%. For the molecule `CCCCCCC(C)Cl` (stereo not drawn), the growth inhibition is 5.9%. On to `COc1ccc(C2N3CCCCC3[C@@H]3c4[nH]c5ccccc5c4CCN23)c(OC)c1` (stereo partly drawn), for which the growth inhibition was -5.3%. `O=C1CCCCCCN1`: the growth inhibition is -17.2%. `NC(Cc1ccccc1CP(=O)(O)O)C(=O)O` (stereo not drawn): the growth inhibition is -29.9%. With `CCOC(=O)c1sc(C(=O)OCC)c(O)c1O`, the growth inhibition was 95.7% (active). In the case of `CCOc1ccc(NC(=O)C(=O)CC(=O)C2=C(C)Nc3ccccc3S2)cc1`, the growth inhibition was -1%. With `S=C1CC(c2ccccc2)Sc2ccccc2N1` (stereo not drawn), the growth inhibition was 30.3%.

In the case of `CCN(CC)CCN1Cc2ccccc2C1`, the growth inhibition is 7.4%.

`CCc1ccccc1NC(=O)C1=C(C)NC(C)=C(C(=O)Nc2ccccc2CC)C1c1ccc2c(c1)OCO2`: the growth inhibition is -0.75%.

In the case of `COC(=O)C1CCC=CC1OC(C)=O` (stereo not drawn), the growth inhibition was 5.25%. Take `CCN(CC)c1ccc(Br)cc1`: the growth inhibition is 14.2%. `COC(=O)CC1(O)C=C(C)C(=O)c2ccccc21` (stereo not drawn): the growth inhibition is 25.2%. For `CNC(=O)Sc1ccc([N+](C)(C)C)cc1`, the growth inhibition was 18.8%. `Cc1c2oc3c(C)ccc(C(=O)NCCN4CCN(c5ccccc5)CC4)c3nc-2c(C(=O)NCCN2CCN(c3ccccc3)CC2)c(N)c1=O`: the growth inhibition is -3.9%.
